Structures can show the parent of a compound that is named as a salt.
Tests used:
Conditions in all cases: treatment time: 24 h
[1] = system: A549-ACTB-RAB5A; assay: lowest phenotypically active concentration; higher = less potent
Outline: (§1)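 Fifteen reporter lines derived from A549, HepG2 and WPMY1 cells by gene editing, carrying BFP for segmentation plus GFP and RFP/FusionRed markers, were exposed to 0.3, 1, 3 or 9 µM for 24 h in four wells each and imaged live. Live-cell features from each well were normalised to solvent control wells. A well set counted as deviating when ≥3 of 4 wells lay beyond the 95th percentile of control Euclidean distances, and as reproducible when the median replicate Pearson correlation exceeded the 95th percentile of non-replicates. Phenotypic activity was assigned only when both criteria were met.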

[2] = system: A549-CANX-COX4; assay: as above
Outline: as §1

[3] = system: A549-GM130-SQSTM1; assay: as above
Outline: as §1

[4] = system: A549-TP53BP1-CLTA; assay: as above
Outline: as §1

[5] = system: A549-TUBA1B-RELA; assay: as above
Outline: as §1

[6] = system: A549-ACTB-RAB5A; assay: phenotypically active (imaging signature differs from DMSO and reproducible) at any of 0.3-9 uM (binary (1 = active, 0 = inactive)); higher = active
Outline: as §1

[7] = system: A549-CANX-COX4; assay: as above
Outline: as §1

[8] = system: A549-GM130-SQSTM1; assay: as above
Outline: as §1

[9] = system: A549-TP53BP1-CLTA; assay: as above
Outline: as §1

[10] = system: A549-TUBA1B-RELA; assay: as above
Outline: as §1

[11] = system: HepG2-ACTB-RAB5A; assay: as above
Outline: as §1

[12] = system: HepG2-CANX-COX4; assay: as above
Outline: as §1

[13] = system: HepG2-GM130-SQSTM1; assay: as above
Outline: as §1

[14] = system: HepG2-TP53BP1-CLTA; assay: as above
Outline: as §1

[15] = system: HepG2-TUBA1B-RELA; assay: as above
Outline: as §1

[16] = system: WPMY1-ACTB-RAB5A; assay: as above
Outline: as §1

[17] = system: WPMY1-CANX-COX4; assay: as above
Outline: as §1

[18] = system: WPMY1-GM130-SQSTM1; assay: as above
Outline: as §1

[19] = system: WPMY1-TP53BP1-CLTA; assay: as above
Outline: as §1

[20] = system: WPMY1-TUBA1B-RELA; assay: as above
Outline: as §1

SMILES | lowest phenotypically active concentration [1] | lowest phenotypically active concentration [2] | lowest phenotypically active concentration [3] | lowest phenotypically active concentration [4] | lowest phenotypically active concentration [5] | phenotypically active [6] | phenotypically active [7] | phenotypically active [8] | phenotypically active [9] | phenotypically active [10] | phenotypically active [11] | phenotypically active [12] | phenotypically active [13] | phenotypically active [14] | phenotypically active [15] | phenotypically active [16] | phenotypically active [17] | phenotypically active [18] | phenotypically active [19] | phenotypically active [20]
Nc1ncnc2c1c(-c1cnc3[nH]ccc3c1)nn2C1CCCC1 | ≤ 0.3 µM | 1 µM | ≤ 0.3 µM | ≤ 0.3 µM | ≤ 0.3 µM | 1 (active) | 1 (active) | 1 (active) | 1 (active) | 1 (active) | 1 (active) | 1 (active) | 1 (active) | 1 (active) | 1 (active) | 1 (active) | 1 (active) | 1 (active) | 1 (active) | 1 (active)
COc1ccccc1S(=O)(=O)Nc1ccc2c(c1)CN(C)C(=O)N2 | 1 µM | 3 µM | 3 µM | 3 µM | 3 µM | 1 (active) | 1 (active) | 1 (active) | 1 (active) | 1 (active) | 1 (active) | 1 (active) | 1 (active) | 1 (active) | 1 (active) | 1 (active) | 1 (active) | 1 (active) | 1 (active) | 1 (active)
O=C(Nc1c[nH]nc1-c1nc2cc(CN3CCOCC3)ccc2[nH]1)NC1CC1 | ≤ 0.3 µM | ≤ 0.3 µM | ≤ 0.3 µM | ≤ 0.3 µM | ≤ 0.3 µM | 1 (active) | 1 (active) | 1 (active) | 1 (active) | 1 (active) | 1 (active) | 1 (active) | 1 (active) | 1 (active) | 1 (active) | 1 (active) | 1 (active) | 1 (active) | 1 (active) | 1 (active)
C=CC(=O)Nc1cccc(Nc2nc(Nc3ccc(OCCOC)cc3)ncc2F)c1 | 3 µM | 3 µM | 9 µM | 3 µM | 9 µM | 1 (active) | 1 (active) | 1 (active) | 1 (active) | 1 (active) | 1 (active) | 1 (active) | 1 (active) | 1 (active) | 1 (active) | 1 (active) | 1 (active) | 1 (active) | 1 (active) | 1 (active)
CN1CC[C@H](c2c(O)cc(O)c3c(=O)cc(-c4ccccc4Cl)oc23)[C@H](O)C1 [Flavopiridol hydrochloride] | ≤ 0.3 µM | ≤ 0.3 µM | ≤ 0.3 µM | ≤ 0.3 µM | ≤ 0.3 µM | 1 (active) | 1 (active) | 1 (active) | 1 (active) | 1 (active) | 1 (active) | 1 (active) | 1 (active) | 1 (active) | 1 (active) | 1 (active) | 1 (active) | 1 (active) | 1 (active) | 1 (active)
Nc1ncn([C@@H]2O[C@H](CO)[C@@H](O)[C@H]2O)c(=O)n1 [5-Azacytidine] | 1 µM | 3 µM | 1 µM | 1 µM | 9 µM | 1 (active) | 1 (active) | 1 (active) | 1 (active) | 1 (active) | 1 (active) | 1 (active) | 1 (active) | 1 (active) | 1 (active) | 1 (active) | 1 (active) | 1 (active) | 1 (active) | 1 (active)
CC[C@]1(O)C[C@@H]2CN(CCc3c([nH]c4ccccc34)[C@@](C(=O)OC)(c3cc4c(cc3OC)N(C=O)[C@H]3[C@@](O)(C(=O)OC)[C@H](OC(C)=O)[C@]5(CC)C=CCN6CC[C@]43[C@@H]65)C2)C1 [vincristine] | ≤ 0.3 µM | ≤ 0.3 µM | ≤ 0.3 µM | ≤ 0.3 µM | ≤ 0.3 µM | 1 (active) | 1 (active) | 1 (active) | 1 (active) | 1 (active) | 1 (active) | 1 (active) | 1 (active) | 1 (active) | 1 (active) | 1 (active) | 1 (active) | 1 (active) | 1 (active) | 1 (active)
O=C(O)c1ccc(Nc2ncc3c(n2)-c2ccc(Cl)cc2C(c2c(F)cccc2F)=NC3)cc1 | ≤ 0.3 µM | ≤ 0.3 µM | ≤ 0.3 µM | ≤ 0.3 µM | ≤ 0.3 µM | 1 (active) | 1 (active) | 1 (active) | 1 (active) | 1 (active) | 1 (active) | 1 (active) | 1 (active) | 1 (active) | 1 (active) | 1 (active) | 1 (active) | 1 (active) | 1 (active) | 1 (active)
COc1ccc(C[C@H](N)C(=O)N[C@H]2[C@@H](O)[C@H](n3cnc4c(N(C)C)ncnc43)O[C@@H]2CO)cc1 [Puromycin dihydrochloride] | ≤ 0.3 µM | 1 µM | 1 µM | 1 µM | 1 µM | 1 (active) | 1 (active) | 1 (active) | 1 (active) | 1 (active) | 1 (active) | 1 (active) | 1 (active) | 1 (active) | 1 (active) | 1 (active) | 1 (active) | 1 (active) | 1 (active) | 1 (active)
CCCC1(CCC)CCC2(CCN(CCCN(CC)CC)C2)CC1 [Atiprimod dihydrochloride] | ≤ 0.3 µM | 3 µM | ≤ 0.3 µM | 1 µM | ≤ 0.3 µM | 1 (active) | 1 (active) | 1 (active) | 1 (active) | 1 (active) | 1 (active) | 1 (active) | 1 (active) | 1 (active) | 1 (active) | 1 (active) | 1 (active) | 1 (active) | 1 (active) | 1 (active)
Cc1ccc2nc(NCCN)c3ncc(C)n3c2c1 | 3 µM | 9 µM | 3 µM | 3 µM | 3 µM | 1 (active) | 1 (active) | 1 (active) | 1 (active) | 1 (active) | 1 (active) | 1 (active) | 1 (active) | 1 (active) | 1 (active) | 1 (active) | 1 (active) | 1 (active) | 1 (active) | 1 (active)
COCC(=O)O[C@]1(CCN(C)CCCc2nc3ccccc3[nH]2)CCc2cc(F)ccc2[C@@H]1C(C)C [mibefradil] | 3 µM | 9 µM | 3 µM | 9 µM | 3 µM | 1 (active) | 1 (active) | 1 (active) | 1 (active) | 1 (active) | 1 (active) | 1 (active) | 1 (active) | 1 (active) | 1 (active) | 1 (active) | 1 (active) | 1 (active) | 1 (active) | 1 (active)
COc1cc(OC2CCN(C)CC2)ccc1Nc1ncc2c(n1)n(C1CCCC1)c(=O)n2C | 3 µM | 3 µM | 3 µM | 3 µM | 3 µM | 1 (active) | 1 (active) | 1 (active) | 1 (active) | 1 (active) | 1 (active) | 1 (active) | 1 (active) | 1 (active) | 1 (active) | 1 (active) | 1 (active) | 1 (active) | 1 (active) | 1 (active)

Source: the supplement of paper PMC7411054
